Reference: publication PMC8384837, “Expanding the binding specificity for RNA recognition by a PUF domain”

What was measured:
Assay in all cases: yeast three-hybrid, YBZ-1, SC-Leu-His + 0.5 mM 3-AT, 4 days
Conditions in all cases: tags: N-Gal4 AD-HA kept; label: inside an RPR1-promoter hybrid RNA with tandem MS2 sites; ssRNA
PUM1 PUF domain R1-ARR = PUM1 PUF domain R1-ARR (Homo sapiens, UniProt Q14671 828-1176, S863A;Q867R)
Outline: (§1)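 A centromeric plasmid in strain YBZ-1 co-expressed Pumilio-1 PUF domain libraries, randomized at the three base-contacting residues of each repeat, with matching RNA elements; the strain carries a LexA–MS2 coat fusion and a HIS3 reporter. After four days on SC-Leu (input) or SC-Leu-His + 0.5 mM 3-AT (selection), the repeat regions were PCR-amplified and Illumina-sequenced. The interaction score is the log change in variant frequency from input to selection, using log2 and a pseudocount of 1 where absent.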

PUM1 PUF domain R1-MVR = PUM1 PUF domain R1-MVR (Homo sapiens, UniProt Q14671 828-1176, S863M;R864V;Q867R)
Outline: as §1

PUM1 PUF domain R5-SIS = PUM1 PUF domain R5-SIS (Homo sapiens, UniProt Q14671 828-1176, C1007S;R1008I;Q1011S)
Outline: as §1

PUM1 PUF domain R5-QCS = PUM1 PUF domain R5-QCS (Homo sapiens, UniProt Q14671 828-1176, C1007Q;R1008C;Q1011S)
Outline: as §1

PUM1 PUF domain R3-WWG = PUM1 PUF domain R3-WWG (Homo sapiens, UniProt Q14671 828-1176, C935W;R936W;Q939G)
Outline: as §1

PUM1 PUF domain R5-HRL = PUM1 PUF domain R5-HRL (Homo sapiens, UniProt Q14671 828-1176, C1007H;Q1011L)
Outline: as §1

PUM1 PUF domain R5-SPC = PUM1 PUF domain R5-SPC (Homo sapiens, UniProt Q14671 828-1176, C1007S;R1008P;Q1011C)
Outline: as §1

PUM1 PUF domain R5-MHA = PUM1 PUF domain R5-MHA (Homo sapiens, UniProt Q14671 828-1176, C1007M;R1008H;Q1011A)
Outline: as §1

PUM1 PUF domain R6-IWR = target: T1, PUM1 PUF domain R6-IWR (Homo sapiens, UniProt Q14671 828-1176, N1043I;Y1044W;Q1047R)
T1 sequence: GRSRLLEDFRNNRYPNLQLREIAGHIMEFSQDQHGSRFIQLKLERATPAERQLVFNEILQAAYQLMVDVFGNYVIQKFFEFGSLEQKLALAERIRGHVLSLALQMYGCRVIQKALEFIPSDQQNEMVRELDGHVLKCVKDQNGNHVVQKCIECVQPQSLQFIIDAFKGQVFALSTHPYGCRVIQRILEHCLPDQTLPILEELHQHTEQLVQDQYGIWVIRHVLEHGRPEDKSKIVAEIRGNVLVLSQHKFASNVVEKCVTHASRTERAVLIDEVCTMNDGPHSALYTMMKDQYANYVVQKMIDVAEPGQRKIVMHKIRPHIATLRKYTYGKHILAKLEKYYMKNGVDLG
Outline: as §1

PUM1 PUF domain R5-RAC = PUM1 PUF domain R5-RAC (Homo sapiens, UniProt Q14671 828-1176, C1007R;R1008A;Q1011C)
Outline: as §1

PUM1 PUF domain R4-DYR = PUM1 PUF domain R4-DYR (Homo sapiens, UniProt Q14671 828-1176, N971D;H972Y;Q975R)
Outline: as §1

PUM1 PUF domain R4-GWW = PUM1 PUF domain R4-GWW (Homo sapiens, UniProt Q14671 828-1176, N971G;H972W;Q975W)
Outline: as §1

PUM1 PUF domain R4-CYP = PUM1 PUF domain R4-CYP (Homo sapiens, UniProt Q14671 828-1176, N971C;H972Y;Q975P)
Outline: as §1

PUM1 PUF domain R4-RNY = PUM1 PUF domain R4-RNY (Homo sapiens, UniProt Q14671 828-1176, N971R;H972N;Q975Y)
Outline: as §1

PUM1 PUF domain R4-SWP = PUM1 PUF domain R4-SWP (Homo sapiens, UniProt Q14671 828-1176, N971S;H972W;Q975P)
Outline: as §1

PUM1 PUF domain R3-RCN = PUM1 PUF domain R3-RCN (Homo sapiens, UniProt Q14671 828-1176, C935R;R936C;Q939N)
Outline: as §1

PUM1 PUF domain R4-SNR = PUM1 PUF domain R4-SNR (Homo sapiens, UniProt Q14671 828-1176, N971S;H972N;Q975R)
Outline: as §1

PUM1 PUF domain R5-KGS = PUM1 PUF domain R5-KGS (Homo sapiens, UniProt Q14671 828-1176, C1007K;R1008G;Q1011S)
Outline: as §1

PUM1 PUF domain R4-NWP = PUM1 PUF domain R4-NWP (Homo sapiens, UniProt Q14671 828-1176, H972W;Q975P)
Outline: as §1

PUM1 PUF domain R4-EYI = PUM1 PUF domain R4-EYI (Homo sapiens, UniProt Q14671 828-1176, N971E;H972Y;Q975I)
Outline: as §1

With “GGCUAGAACUAGUGGAUCCCCCGGCGCCCGGCGGCUCGAGCCCGGGUAAGUGUAAAUGGUCUGCAUGCCGCCGGGCGCCAUGCCUGCAGGUCGACUCUAGAAAACAUG” the binding signal (PUM1 PUF domain R1-ARR) was 0.69 log2 enrichment (interaction score).
“GGCUAGAACUAGUGGAUCCCCCGGCGCCCGGCGGCUCGAGCCCGGGUAAGUGUAAAUUGUCUGCAUGCCGCCGGGCGCCAUGCCUGCAGGUCGACUCUAGAAAACAUG” was tested, and the binding signal (PUM1 PUF domain R1-MVR) was 1.71 log2 enrichment (interaction score) and the binding signal (PUM1 PUF domain R1-ARR) was 1.97 log2 enrichment (interaction score).
In the case of “GGCUAGAACUAGUGGAUCCCCCGGCGCCCGGCGGCUCGAGCCCGGGUAAGUGUGAAUAGUCUGCAUGCCGCCGGGCGCCAUGCCUGCAGGUCGACUCUAGAAAACAUG”, the binding signal (PUM1 PUF domain R5-SIS) is reported as 3.76 log2 enrichment (interaction score) and the binding signal (PUM1 PUF domain R5-QCS) is reported as 3.56 log2 enrichment (interaction score).
With “GGCUAGAACUAGUGGAUCCCCCGGCGCCCGGCGGCUCGAGCCCGGGUAAGUGUAAGUAGUCUGCAUGCCGCCGGGCGCCAUGCCUGCAGGUCGACUCUAGAAAACAUG” the binding signal (PUM1 PUF domain R3-WWG) was 4.28 log2 enrichment (interaction score).
In the case of “GGCUAGAACUAGUGGAUCCCCCGGCGCCCGGCGGCUCGAGCCCGGGUAAGUGUUAAUAGUCUGCAUGCCGCCGGGCGCCAUGCCUGCAGGUCGACUCUAGAAAACAUG”, the binding signal (PUM1 PUF domain R5-HRL) is reported as 4.98 log2 enrichment (interaction score), the binding signal (PUM1 PUF domain R5-SPC) is reported as 2.48 log2 enrichment (interaction score) and the binding signal (PUM1 PUF domain R5-MHA) is reported as 4.69 log2 enrichment (interaction score). The binding signal (PUM1 PUF domain R5-QCS) was 0.61 log2 enrichment (interaction score).
With “GGCUAGAACUAGUGGAUCCCCCGGCGCCCGGCGGCUCGAGCCCGGGUAAGUGUAAAUAGUCUGCAUGCCGCCGGGCGCCAUGCCUGCAGGUCGACUCUAGAAAACAUG” the binding signal (PUM1 PUF domain R6-IWR) was 6.32 log2 enrichment (interaction score), the binding signal (PUM1 PUF domain R5-RAC) was 0.59 log2 enrichment (interaction score) and the binding signal (PUM1 PUF domain R4-DYR) was 1.4 log2 enrichment (interaction score). The binding signal (PUM1 PUF domain R4-GWW) was 3.18 log2 enrichment (interaction score), the binding signal (PUM1 PUF domain R4-CYP) was 5.36 log2 enrichment (interaction score) and the binding signal (PUM1 PUF domain R4-RNY) was 3.7 log2 enrichment (interaction score). The binding signal (PUM1 PUF domain R4-SWP) was 5.57 log2 enrichment (interaction score).
For “GGCUAGAACUAGUGGAUCCCCCGGCGCCCGGCGGCUCGAGCCCGGGUAAGUGUAAUUAGUCUGCAUGCCGCCGGGCGCCAUGCCUGCAGGUCGACUCUAGAAAACAUG”, the binding signal (PUM1 PUF domain R3-WWG) was 4.2 log2 enrichment (interaction score) and the binding signal (PUM1 PUF domain R3-RCN) was 2.71 log2 enrichment (interaction score).
“GGCUAGAACUAGUGGAUCCCCCGGCGCCCGGCGGCUCGAGCCCGGGUAAGUGUACAUAGUCUGCAUGCCGCCGGGCGCCAUGCCUGCAGGUCGACUCUAGAAAACAUG” was tested, and the binding signal (PUM1 PUF domain R4-DYR) was 6.53 log2 enrichment (interaction score), the binding signal (PUM1 PUF domain R4-GWW) was 0.85 log2 enrichment (interaction score) and the binding signal (PUM1 PUF domain R4-CYP) was 6.17 log2 enrichment (interaction score). For the same sequence, the binding signal (PUM1 PUF domain R4-SNR) was 2.06 log2 enrichment (interaction score).
For “GGCUAGAACUAGUGGAUCCCCCGGCGCCCGGCGGCUCGAGCCCGGGUAAGUGUCAAUAGUCUGCAUGCCGCCGGGCGCCAUGCCUGCAGGUCGACUCUAGAAAACAUG”, the binding signal (PUM1 PUF domain R5-RAC) was 3.54 log2 enrichment (interaction score), the binding signal (PUM1 PUF domain R5-HRL) was 2.78 log2 enrichment (interaction score) and the binding signal (PUM1 PUF domain R5-KGS) was 4.66 log2 enrichment (interaction score).
“GGCUAGAACUAGUGGAUCCCCCGGCGCCCGGCGGCUCGAGCCCGGGUAAGUGUAAAUCGUCUGCAUGCCGCCGGGCGCCAUGCCUGCAGGUCGACUCUAGAAAACAUG” was tested, and the binding signal (PUM1 PUF domain R1-MVR) was 2.85 log2 enrichment (interaction score) and the binding signal (PUM1 PUF domain R1-ARR) was 2.95 log2 enrichment (interaction score).
With “GGCUAGAACUAGUGGAUCCCCCGGCGCCCGGCGGCUCGAGCCCGGGUAAGUGUAUAUAGUCUGCAUGCCGCCGGGCGCCAUGCCUGCAGGUCGACUCUAGAAAACAUG” the binding signal (PUM1 PUF domain R4-NWP) was 2.37 log2 enrichment (interaction score), the binding signal (PUM1 PUF domain R4-DYR) was 6.18 log2 enrichment (interaction score) and the binding signal (PUM1 PUF domain R4-EYI) was 3.01 log2 enrichment (interaction score). For the same sequence, the binding signal (PUM1 PUF domain R4-SNR) was 2.9 log2 enrichment (interaction score) and the binding signal (PUM1 PUF domain R4-SWP) was 5.26 log2 enrichment (interaction score).
In the case of “GGCUAGAACUAGUGGAUCCCCCGGCGCCCGGCGGCUCGAGCCCGGGUAAGUGAAAAUAGUCUGCAUGCCGCCGGGCGCCAUGCCUGCAGGUCGACUCUAGAAAACAUG”, the binding signal (PUM1 PUF domain R6-IWR) is reported as 1.61 log2 enrichment (interaction score).
